Measurements: PubChem BioAssay (NCATS)
Records with an inconclusive call do not appear. Where a call stands in place of a potency, no number is given. The source made the active and inactive calls. The call rests on the fitted dose curve.

Assay: Cytotoxicity counterscreen for inhibitors of SARS-CoV-2 cell entry (AID 1645845); further: nearly all actives have a fitted effect of over 50% in size
Conditions: cell viability (SARS-CoV-2 entry assay cells); series mostly up to 57.1 µM
Source text: Assay Provider: Wei Zheng, Ph.D.
National Center for Advancing Translational Sciences, National Institute of Health, Rockville, MD.
SARS-CoV-2 spike protein, within the viral envelope, mediates viral attachment and infection of host cells. The SARS-CoV-2 spike protein specifically binds to the host receptor ACE2 (Angiotensin-converting enzyme 2). This interaction promotes endocytosis of the viral particle, additional events lead to viral-host cell membrane fusion and release of the viral contents, allowing viral replication.
While SARS-CoV-2 requires BSL-3 facilities for live virus work, pseudo-typed partices (PP) that incorporate SARS-CoV-2 spike proteins without replication elements could facilitate studies on viral entry mechanisms in a BSL-2 setting. This PP cell entry assay could also enable screening of small molecule compound libraries in BSL-2 setting to identify inhibitors of SARS-CoV-2 cell entry. To eliminate false positive compounds, ATP content cytotoxicity assay was screened in the same cell line.
SEQUENCE No. (e.g., 1, 2, 3, etc.); […] (e.g., Cells, Incubation, Reagent, etc.); VALUE and DESCRIPTION.
1. Cells. Seed 1500 HEK293-ACE2 cells (Expi293F with stable expression of human ACE2) in 2 uL/well media (DMEM, 10% FBS, 1x L-glutamine, 1x Pen/Strep, 1 ug/ml puromycin) in white 1536-well assay plates (Greiner #782073).
2. Incubation. Incubate at 37 C with 5% CO2 overnight (~16 h).
3. Compounds. Dispense 23 nL/well compounds in DMSO via pin transfer.
4. Incubation. Incubate for 1 h at 37C 5% CO2.
5. Reagent. Dispense 2 uL/well of media (DMEM, 10% FBS, 1x L-glutamine, 1x Pen/Strep, 1 ug/ml puromycin).
6. Incubation. Incubate at for 48h at 37C 5% CO2
7. Reagent. Dispense 4 uL/well of ATPLite 1step luminescence assay reagent (PerkinElmer #6016739).
8. Incubation. Incubate for 15 min at room temperature.
9. Detection. Read luminescence signal (Viewlux plate reader, PerkinElmer). Data was normalized with wells containing cells as 100%, and wells without cells (media only control) as 0%.
Potency means the concentration at half of the fitted maximal effect.

Compound | Potency
Cc1[nH]cnc1CN1CCc2c(c3ccccc3n2C)C1=O | inactive
CN(C)CCOC(c1ccc(Cl)cc1)c1ccccn1 (stereo not given) | inactive
CO/N=C1\CN(c2nc3c(cc2F)c(=O)c(C(=O)O)cn3C2CC2)CC1CN (stereo not given) | inactive
Nc1ccn([C@@H]2O[C@H](CO)[C@@H](O)C2(F)F)c(=O)n1 | inactive
CC(=O)Nc1cc([As](=O)(O)O)ccc1O | inactive
CC(=O)O[C@]1(C(C)=O)CC[C@H]2[C@@H]3C=C(Cl)C4=CC(=O)[C@@H]5C[C@@H]5[C@]4(C)[C@H]3CC[C@@]21C | inactive
O=C(c1ccccc1)c1ccc2n1CCC2C(=O)O (stereo not given) | inactive
COc1c(C)c2c(c(O)c1C/C=C(\C)CCC(=O)OCCN1CCOCC1)C(=O)OC2 | inactive
CN(CCOc1ccc(CC2SC(=O)NC2=O)cc1)c1ccccn1 (stereo not given) | inactive
CCCC(CCC)C(=O)O | inactive
CC/C=C(\C(=O)N[C@@H]1C(=O)N2C(C(=O)OCOC(=O)C(C)(C)C)=C(COC(N)=O)CS[C@H]12)c1csc(N)n1 | inactive
O=c1[nH]cc(F)c(=O)[nH]1 | inactive
COC1(CS(=O)c2ccccc2)CCN(CCc2c[nH]c3ccc(F)cc23)CC1 (stereo not given) | inactive
Cc1cccc(Nc2ccccc2C(=O)O)c1C | inactive
CCN(CC)CCCC(C)Nc1ccnc2cc(Cl)ccc12 (stereo not given) | inactive
CN1CCC(=C2c3ccccc3C=Cc3ccccc32)CC1 | inactive
CN(N=O)C(=O)N[C@@H]1[C@@H](O)[C@H](O)[C@@H](CO)O[C@@H]1O | inactive
Nc1nnc(-c2cccc(Cl)c2Cl)c(N)n1 | inactive
CNCCC(Oc1ccc(C(F)(F)F)cc1)c1ccccc1 (stereo not given) | inactive
COc1c(C)c2c(c(O)c1C/C=C(\C)CCC(=O)O)C(=O)OC2 | inactive

Compound | Potency
O=C1NC(=O)C(c2ccccc2)(c2ccccc2)N1 | inactive
Nc1ccc(O)c(C(=O)O)c1 | inactive
CN(CCOc1ccc(NS(C)(=O)=O)cc1)CCc1ccc(NS(C)(=O)=O)cc1 | inactive
CCc1c2c(nc3ccc(OC(=O)N4CCC(N5CCCCC5)CC4)cc13)-c1cc3c(c(=O)n1C2)COC(=O)[C@]3(O)CC | inactive
C[C@H]1c2cccc(O)c2C(O)=C2C(=O)[C@]3(O)C(O)=C(C(N)=O)C(=O)[C@@H](N(C)C)[C@@H]3[C@@H](O)[C@@H]21 | inactive
O=C1[C@H](CC[C@H](O)c2ccc(F)cc2)[C@@H](c2ccc(O)cc2)N1c1ccc(F)cc1 | inactive
CN(C)CCC=C1c2ccccc2C=Cc2ccccc21 | inactive
CCCCN1C[C@H](O)[C@@H](O)[C@H](O)[C@H]1CO | inactive
Cc1ccc2c(n1)Oc1ccc(C(C)C(=O)OCC(=O)N(C)C)cc1C2 (stereo not given) | inactive
CC(C)c1nc(CN(C)C(=O)N[C@H](C(=O)N[C@@H](Cc2ccccc2)C[C@H](O)[C@H](Cc2ccccc2)NC(=O)OCc2cncs2)C(C)C)cs1 | inactive
C[C@@H](c1ncncc1F)C(O)(Cn1cncn1)c1ccc(F)cc1F (stereo not given in full) | inactive
CC(CCc1ccccc1)NC(C)C(O)c1ccc(O)cc1 (stereo not given) | inactive
CC(C)(C(=O)O)c1ccc(C(O)CCCN2CCC(C(O)(c3ccccc3)c3ccccc3)CC2)cc1 (stereo not given) | inactive
Cc1oncc1C(=O)Nc1ccc(C(F)(F)F)cc1 | 8.91 µM (active)
CO[C@@H](C(=O)N1Cc2[nH]nc(NC(=O)c3ccc(N4CCN(C)CC4)cc3)c2C1)c1ccccc1 | inactive
CC[C@@]1(c2ccccc2)NC(=O)N(C)C1=O | inactive
CNS(=O)(=O)Cc1ccc2[nH]cc(CCN(C)C)c2c1 | inactive
COC(=O)C1=C(C)NC(C)=C(C(=O)OCCN(C)Cc2ccccc2)C1c1cccc([N+](=O)[O-])c1 (stereo not given) | inactive
N[C@@H]1CONC1=O | inactive
CC(C)NCC(O)COc1cccc2[nH]ccc12 (stereo not given) | inactive
